Hits are enriched below; roughly 4.7% of the tested compounds scored in any of these assays.
PfHsp90 yeast 2 = reduces growth (ATP signal) of yeast expressing P. falciparum Hsp90; S. cerevisiae expressing PfHsp90, BacTiter-Glo ATP, 48 h; yeast lacking PDR1 and PDR3 efflux regulators; inhibition, % at 9.4 µM; hit rate 0.32% among 310,000;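 active = every replicate shows inhibition above about 80%, whatever the replicate mean, limit read from the data; inconclusive = mean inhibition reaches the set limit but some replicate falls short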;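 note: 0% = DMSO neutral controls and 100% = 20 µM radicicol positive controls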
tim10-1 inh = growth inhibitors of tim10-1 mutant yeast; S. cerevisiae tim10-1 ts strain growth, BacTiter-Glo, 24 h; inhibition, % at 20 µM; hit rate 2.2% among 330,000;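 active = inhibition of at least 40%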;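 note: mutant grown at 25 °C; 0% = DMSO wells with yeast and 100% = wells holding no yeast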
tim23-1 inh = tim23-1 yeast growth inhibition | S. cerevisiae tim23-1 growth, BacTiter-Glo luminescence, 24 h | inhibition, % at 20 µM | hit rate 1.3% among 330,000 | AID 463212;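 active = growth inhibition of the mutant yeast at or above 50%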;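 note: temperature-sensitive mutant grown at 25 °C; plate controls were DMSO-treated mutant yeast for no effect and medium wells lacking yeast for full effect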
Calb FLC = affects C. albicans growth with fluconazole; C. albicans CaCi-2 (fluconazole-resistant clinical isolate) + fluconazole, Alamar Blue growth, 48 h; growth inhibition, % (test concentration not listed); hit rate 0.57% among 300,000; AID 1979;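 active = growth inhibition above about 58% in most replicates, limit read from the data, passing the limit was not always enough; inconclusive = exactly half the replicates above a set limit; inactive = most replicates below a set limit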;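 note: all wells also contain fluconazole at 8 µg/ml as a sub-toxic cotreatment; 0% = median of DMSO wells and 100% = median of geldanamycin control wells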
SKKanGAS inh = blocks kanamycin growth of S. pyogenes SKKanGAS strain; BacTiter-Glo, 6 h; inhibition, % at 7.5 µM; hit rate 1.3% among 300,000; AID 1662;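 active = mean replicate score, as percent of positive control median, at least 50; inconclusive = mean below 50 but one replicate at or above 50; inactive = mean and every replicate below 50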;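 note: strain carries kanamycin resistance gene driven by streptokinase promoter and grows in 40 µg/ml kanamycin; loss of luminescence reflects streptokinase promoter inhibition or plain growth inhibition; 0% = median of DMSO wells and 100% = positive control at its reference dose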
TIM10 inh = TIM10 yeast growth inhibition; AID 463195; inhibition, % at 10 µM; hit rate 1.4% among 330,000; S. cerevisiae TIM10 strain growth, BacTiter-Glo luminescence, 24 h;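 active = inhibition of 40% or more at the single tested concentration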;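 note: wild-type TIM10 isogenic control strain grown at permissive 25 °C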
* marks the source's active call; other numbers are inactive results; ? = inconclusive; · = no result shown.

SMILES | PfHsp90 yeast 2 | tim10-1 inh | tim23-1 inh | Calb FLC | SKKanGAS inh | TIM10 inh
O=C(Nc1nc(-c2ccccn2)cs1)c1ncc(Cl)c(Cl)c1Cl | 109.9* | 30.3 | -33.5 | -9.9 | 98.5* | -13.2
Cn1c(=O)n(CC#N)c2ccccc21 | · | 6.6 | 7.0 | 102.3* | 1.5 | -4.8
Cc1cc2ccccn2c1C(=O)c1cccc([N+](=O)[O-])c1 | -12.0 | 9.7 | 27.9 | 39.5 | 6.8 | -7.4
Cn1cnnc1SCc1ccc(C(=O)N=Nc2c(O)n(Cc3ccc(Cl)cc3)c3ccccc23)cc1 | -1.5 | 18.4 | 28.2 | -4.1 | 56.8* | 16.1
CCc1ccc(NC(=O)CC2C(=O)N(c3cccc(C)c3)C(=O)N2C2CC2)cc1 (stereo unspecified) | -20.1 | 20.3 | 18.6 | 2.1 | 3.3 | 11.9
Cc1ccc(S(=O)(=O)CCC(=O)OC(C)C(=O)N2CCc3ccccc32)cc1 (stereo unspecified) | -4.1 | 1.7 | 13.5 | 2.9 | -5.6 | -0.1
CC(O/N=C(\N)c1ccccc1)C(=O)Nc1cccc(C(F)(F)F)c1 (stereo unspecified) | -10.8 | -19.5 | 4.9 | · | · | 6.0
CCOC(=O)C1=C(C)NC(C)=C(C(=O)OCC)C1c1ccc([N+](=O)[O-])s1 | 5.5 | 2.1 | 10.5 | 1.7 | 51.2* | 9.1
CC(C)CSC1=NSC2=NC(=O)/C(=C\c3coc4ccccc4c3=O)C(=N)N12 | 0.3 | 36.3 | 24.1 | 12.2 | 60.8* | 23.7
CN1CCN(c2ccc([N+](=O)[O-])cc2NC(=O)c2cccs2)CC1 | -2.5 | 5.4 | -4.9 | -10.6 | -0.6 | -6.6
CCCn1c(N)c(N(CCOC)C(=O)c2ccc(-c3ccc(Cl)cc3)o2)c(=O)[nH]c1=O | -23.9 | 5.0 | 7.6 | 2.6 | -0.1 | 8.0
Cc1ccc(NC(=O)c2ccccc2)cc1 | · | -1.7 | 9.3 | -10.1 | 3.5 | 1.5
CC(=O)c1ccc2c(c1)N(CCCN1CCC(CCO)CC1)c1ccccc1S2 | -4.4 | -11.1 | -32.0 | · | · | 8.6
O/N=C/c1cc(Br)ccc1OCc1cccc(F)c1 | -27.3 | 18.1 | 2.9 | -61.5 | 3.9 | 13.4
O=C1NC(=S)N/C1=C\c1ccccc1OCc1ccc(C(=O)O)cc1 | -0.6 | 1.3 | 10.1 | 0.4 | 6.5 | -15.4
Cc1ccc(NC(=S)NCC23C=CC(O2)C2C(=O)N(c4ccc(C)cc4)C(=O)C23)cc1 (stereo unspecified) | 106.5* | 35.9 | 28.8 | -11.2 | -5.9 | 11.1
CC(=NNC(=S)Nc1cccc(C)c1)c1ccccn1 | 112.3* | · | · | · | · | ·
CCCCN(CCCC)S(=O)(=O)c1c(C)[nH]c(=O)[nH]c1=O | -24.6 | 1.2 | -0.5 | 2.8 | 6.9 | -5.7
O=C1CSC(=S)N1Nc1ccccc1 | 9.0 | · | · | · | · | ·
CCN(CC)c1nc(C(F)(F)F)nc2c1nnn2Cc1ccccc1 | -1.1 | -6.5 | 25.6 | -3.5 | 57.8* | -9.8
CC(=O)c1nn(-c2cccc(Br)c2)cc1C(=O)c1ccc(C)cc1 | · | 25.9 | 5.2 | 94.7* | 8.5 | 13.9
Cc1ccc(-n2ncc3c2CCCC3NC(=O)c2ccccc2N2CCOCC2)cc1C (stereo unspecified) | 114.0* | 36.8 | 13.7 | -0.7 | -2.0 | -13.7
CCOc1ccc(C(=O)NCC2CCCN2S(=O)(=O)c2cccs2)cc1 (stereo unspecified) | 12.6 | 11.7 | 26.7 | 3.7 | 52.5* | 9.7
CC(=NNC(=S)N1CCN(c2ccccn2)CC1)c1ccccn1 | 0.1 | · | · | · | · | ·
COc1cccc(OCc2nc3ccccc3c(=O)n2N)c1 | 4.5 | 3.9 | 8.3 | 108.2* | · | 5.3
SMILES | PfHsp90 yeast 2 | tim10-1 inh | tim23-1 inh | Calb FLC | SKKanGAS inh | TIM10 inh
O=C(NCCc1ccco1)C(=O)NCC1OCCCN1S(=O)(=O)c1cc(F)ccc1F (stereo unspecified) | 5.8 | 10.6 | 15.7 | -0.9 | 6.6 | -0.1
CCNc1nc(NC(C)C)nc(NC(C)(C)C)n1 | -1.9 | 3.6 | 12.4 | 83.1* | -7.7 | 5.0
CCn1cc(C(=O)O)c(=O)c2cnc(N3CCN(C(=S)NC(=O)c4ccccc4Cl)CC3)nc21 | · | -20.0 | 12.8 | 1.3 | 22.2 | -16.7
O=C(/C=C/c1ccco1)Nc1nc(-c2ccccn2)cs1 | -7.7 | -44.8 | -29.6 | ? | 55.4* | -19.0
Oc1ccc(N2CCN(C(=S)NCCc3ccccc3)CC2)cc1 | -2.4 | -27.3 | -57.1 | 106.2* | 3.3 | 36.4
O=C(c1ccccc1Cl)N1CCC(n2cccc2)CC1 | 12.1 | -2.6 | -0.6 | -4.7 | 8.0 | 15.4
CCCCCCCCCCn1ccc(=N)cc1 | -9.3 | 29.4 | 43.6 | 108.0* | 29.6 | 29.7
CC(C)(C)C1CCC2(CC1)C(C#N)=C(SCC(=O)Nc1ccccc1)NC(=O)C2C#N (stereo unspecified) | 11.3 | 39.8 | 40.7 | 9.2 | 68.4* | 11.0
c1cnc2nc3c4ccccc4c4ccccc4c3nc2c1 | -18.9 | · | · | · | · | ·
CC(/C=C/c1ccco1)=N\NC(=O)c1cc(Cl)ccc1O | -9.3 | 9.8 | 3.6 | -2.2 | 69.8* | 2.6
NC(=O)CCS(=O)(=O)c1ccc(Cl)cc1 | 4.1 | -2.5 | 11.9 | -6.6 | 1.5 | -17.9
Cc1cc(C)c2c(N=NN3CCOCC3)[nH]nc2n1 | 101.9* | 8.9 | 4.9 | 0.6 | 3.9 | 3.3
C/C(=N\NC(=O)c1cccc2ccccc12)c1ccccn1 | 2.3 | 8.3 | 34.4 | -3.2 | 79.0* | 6.0
Cc1nnsc1S(=O)c1ccc(Cl)cc1 (stereo unspecified) | 10.3 | 0.3 | -5.9 | -3.8 | 1.9 | 15.4
O=C(NNC(=O)c1ccccc1-n1cccc1)c1cncc(Br)c1 | -8.4 | -8.6 | -2.9 | · | · | -1.2
CCOC(=O)c1c(CN(C)C)n(-c2ccc(C)cc2)c2cc(Br)c(O)cc12 | -12.0 | 22.4 | 14.8 | 29.1 | 100.3* | 31.3
COC(=O)CSc1nnc(NC(=O)C2CC(=O)N(c3ccc(F)cc3)C2)s1 (stereo unspecified) | -1.6 | 22.3 | 15.3 | 2.5 | 49.6* | 1.6
COC(=O)c1sccc1NC(=O)Nc1ccc(F)cc1F | -25.4 | 31.0 | 10.4 | 8.5 | -4.5 | 21.5

Screens from PubChem BioAssay.
